FLuc inh – qHTS Assay for Inhibitors of Firefly Luciferase. Luciferin 4-monooxygenase (Photinus pyralis), P08659. purified firefly luciferase, luminescence, 8 min. Potency, µM (titrated, usually from 57.1 µM), for the others: top-dose activity change, negative = inhibition, actives largely listed as inhibitors. 2.2% of 72,000 active; also: % is scaled to controls: 0 for no effect and ±100 for the full control effect; nearly all actives have a fitted effect of over 40% in size
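Compounds were tested as concentration series (qHTS) against purified P. pyralis luciferase with luciferin and 10 uM ATP in 50 mM imidazole pH 7.2, 50 mM KCl, 7 mM MgCl2, 0.01% Tween 20, 0.05% BSA. Luminescence was read after 8 min at ambient temperature.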
PK Bst – Pyruvate Kinase; purified pyruvate kinase, luminescence ATP production; ribose 5-phosphate activator present at AC10; Potency, µM; 1.2% of 51,000 active; AID 361, 2006; in the data active = potency below about 11 µM; inconclusive = mostly about 12 µM to 25 µM;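 the screen sought inhibitors and activators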;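 also: scaled between full activation by ribose 5 phosphate and full inhibition by luteolin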
TSHR agonist – qHTS Assay for Agonists of the Thyroid Stimulating Hormone Receptor. Thyrotropin receptor (Homo sapiens), P16473. HEK293-CNG-TSHR cells (CNG channel as cAMP sensor), membrane potential dye, cAMP. Potency, µM (series often up to 57.1 µM), for the others: top-dose activation, most hits filed as activators. 0.48% of 73,000 active. AID 926, 2007; active = well fitted activation curve with a large enough effect in the main read-out, with a control signal flat, not every such curve was filed as active; inconclusive = small, poorly fitted or top-dose-only effect, or a change in a side signal; inactive = no such curve, though single readings can be large or run the other way; % of control where 0% means no effect;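 also: the control signal comes from parental cells without the receptor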
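HEK 293 cells stably expressing TSHR and a cAMP-gated CNG channel; parental CNG-only cells as counterscreen. Cells preloaded 60 min with membrane potential dye plus 100 uM RO 20-1724, then compound 30 min; fluorescence read at 590 nm.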
HEK293 cAMP ctrl – qHTS Assay for Agonists of the Thyroid Stimulating Hormone Receptor: Activators of Intracellular cAMP Concentrations in Parental HEK 293; parental HEK293 CNG cAMP sensor, membrane potential fluorescence; Potency, µM (titrated, usually from 57.1 µM), inactives show top-dose activation, hits mostly activators; 2.5% of 73,000 active; AID 938, 2007; also: % of control where 0% means no effect; nearly all actives have a fitted effect of over 55% in size
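Counterscreen for endogenous-receptor signalling: CNG-channel HEK 293 cells report cAMP rise by membrane depolarization. After 60 min dye equilibration with 100 uM RO 20-1724, compounds incubated 30 min before bottom-read fluorescence at 590 nm.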
GBA activity – Glucocerebrosidase. AID 360, 2006. Potency, µM. 1.1% of 48,000 active. purified enzyme, resorufin glucoside fluorescence (screen aimed at inhibitors), 20 min; in the data active = potency below about 15 µM; inconclusive = mostly about 16 µM to 33 µM;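 also: the screen sought inhibitors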
Target sequence (P04062 whole entry, looked up): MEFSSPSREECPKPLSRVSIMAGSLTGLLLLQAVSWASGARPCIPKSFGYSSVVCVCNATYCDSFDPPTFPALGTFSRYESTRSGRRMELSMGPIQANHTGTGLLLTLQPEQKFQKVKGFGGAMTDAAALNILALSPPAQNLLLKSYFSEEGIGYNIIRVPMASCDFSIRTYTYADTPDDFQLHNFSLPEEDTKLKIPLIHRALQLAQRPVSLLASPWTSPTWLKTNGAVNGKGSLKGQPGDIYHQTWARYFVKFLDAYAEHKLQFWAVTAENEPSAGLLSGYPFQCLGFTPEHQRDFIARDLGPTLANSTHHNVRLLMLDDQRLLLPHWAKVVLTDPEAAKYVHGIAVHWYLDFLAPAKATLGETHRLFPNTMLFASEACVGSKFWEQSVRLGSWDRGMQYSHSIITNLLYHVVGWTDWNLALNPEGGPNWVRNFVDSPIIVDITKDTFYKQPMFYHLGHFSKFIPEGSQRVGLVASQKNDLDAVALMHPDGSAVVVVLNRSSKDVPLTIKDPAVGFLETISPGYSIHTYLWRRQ
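Wild-type enzyme at 0.2 nM final in 50mM citric acid/KH2PO4, 10mM sodium taurocholate, 0.01% tween-20, pH 5.9, with resorufin beta-D-glucopyranoside at 30 uM final. Compounds titrated, 20 min at RT, red fluorescence read; AC50 from titration.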
* marks the source's active call; other numbers are inactive results; i = inactive; ? = inconclusive; · = no result shown; [ ] = another dose, or the depositor's remark. Compounds with a hit are over-represented: about 5.8% of the library has one in this group of screens. Unless noted, calls follow the shape of the dose curve; as a rule, active = well fitted curve in the direction sought with a large enough effect; inconclusive = small, poorly fitted or top-dose-only effect, or another doubt; inactive = no such curve, though single readings can be large; an effect the other way counts as inactive or inconclusive. Potency is read from the fitted curve at half-maximal effect.

SMILES	FLuc inh	PK Bst	TSHR agonist	HEK293 cAMP ctrl	GBA activity
O=C(Nc1ccccc1)N1CCC2(CCNCC2)CC1	-1%[11.4 µM]	·	-3%	-6%	·
CN(C)CCN(Cc1ccccc1)S(=O)(=O)c1cccc2cccnc12	2%	·	14%	11%	·
COc1cccc(-c2cc(C(=O)N3CCCc4ccccc43)no2)c1	-23%	·	?	16µM*	>77
NC(=S)NCCC[C@@H](N)C(=O)O	-5%	·	3%	-9%	·
CCC1CCc2c(sc3ncnc(N4CCOCC4)c23)C1 (stereo not given)	0%	i	?	32µM*	·
Cc1ccc(C)c(N2CCN(S(=O)(=O)c3ccc4c(c3)OCCO4)CC2)c1	2%	>57	25µM*	29%	?
CCNc1ncc2nc(-c3ccccc3)c(=O)n(CCC#N)c2n1	1%[11.4 µM]	·	8%	15%	·
NCCC[C@@H](CC(=O)N[C@@H]1CCNC[C@H]1C(=O)N[C@H](CC(=O)N[C@@H](CCC(=O)O)CC(=O)O)Cc1ccccc1)NC(=O)C[C@H](Cc1ccccc1)NC(=O)[C@@H]1CNCC[C@H]1N	·	·	3%	19%	·
COc1ccc2c(c1OC)C(=O)N1c3cccc(Cl)c3C(=O)OC21 (stereo not given)	-3%	>57	1%	9%	>77
CC1(C)CC[C@]2(C(=O)O)CC[C@]3(C)C(=CC[C@@H]4[C@@]5(C)CC[C@H](O)C(C)(C)[C@@H]5CC[C@@]43C)[C@@H]2C1	4%[11.4 µM]	·	-3%	-1%	·
O=C(NCCN1CCOCC1)c1cc2c(=O)n3ccccc3nc2n1Cc1ccccc1	0%	>57	19%	14%	>77
CCOc1ncccc1C(=O)Nc1ccc(-c2cn3ccsc3n2)cc1	0%	>57	7%	5%	>77
CCOc1cc(C2C(C(=O)OC(C)C)=C(C)N=C3SCCC(=O)N32)ccc1OC(C)=O (stereo not given)	-1%	>57	-5%	9%	14*
C[N+](C)(N)Cc1nc(-c2ccc(Cl)cc2)no1	-3%[11.4 µM]	·	3%[11.4 µM]	7%[11.4 µM]	·
Cc1ccccc1-c1cncnc1NCCN1CCOCC1	0%[2.29 µM]	·	-1%	-18%	·
CN(C)c1ccc(-c2nc3ccccc3n2C)cc1	0.63µM*	1.1*	-8%[11.4 µM]	-24%	?
COc1ccc(C(c2nnnn2C(C)(C)C)N2CCN(c3nc4ccccc4s3)CC2)cc1 (stereo not given)	1%	>57	10µM*	30%	·
CCOc1ccccc1NC(=O)CCC(=O)Nc1ccc2nc(N3CCN(C)CC3)cc(C)c2c1	?	>57	-19%	-11%	9.6*
CSCCNC(=O)c1ccc(C(C)(C)C)cc1	13µM*	?	14%	3%	>77
COC(=O)CSc1nc2c(c(-c3ccc(C)o3)c1C#N)CCCC2	-1%	>57	-12%	2%	15*
CCN(CC)S(=O)(=O)c1ccc(Nc2nc3ccccc3n3nnnc23)cc1	-5%	>57	·	28%	>77
CCn1c(SCCOc2ccc(Cl)cc2)nnc1-c1cccs1	-1%	>57	?	32µM*	>77
Cc1ccc(-c2nnc(Nc3ccccc3)o2)cc1	0.63µM*	0.46*	5%	15%	>77
CC1CCc2nc(NC(=O)c3ccco3)sc2C1 (stereo not given)	2µM*	1.2*	-3%	-1%	>77
COc1ccc2[nH]cc(CCNc3cc(-c4cccc(C#N)c4)ncn3)c2c1	0%[2.29 µM]	·	-13%	-15%	·
SMILES	FLuc inh	PK Bst	TSHR agonist	HEK293 cAMP ctrl	GBA activity
C=C[C@H]1CN2CC[C@@H]1C[C@@H]2[C@@H](O)c1ccnc2ccc(OC)cc12	1%	·	·	·	·
Cc1noc(C)c1COC(=O)c1cccc(S(=O)(=O)N2CCCCCC2)c1	-2%	>57	?	20µM*	>77
CC(=O)O[C@@H]1CC(C)=C2[C@H]1[C@H](C)CC[C@H]2/C=C(\C)C(=O)O	·	·	2%	29%	·
O=C(NC1CCCC1)C(c1cccs1)N(Cc1ccco1)C(=O)Cn1nnc(-c2cccs2)n1 (stereo not given)	-4%	>57	?	20µM*	11*
Cc1cccc(-n2nnnc2SC(C)C(=O)NCCC2=CCCCC2)c1 (stereo not given)	2%	>11	?	13µM*	>77
COc1cccc(-c2cc(=O)c3ccccc3o2)c1N	13µM*	·	?	?	·
c1ccc(CNc2ncncc2-c2ccoc2)cc1	1%[2.29 µM]	·	?	?	·
CC(C)NC(=O)N1CCC2(CC1)CCN(C(=O)c1csnn1)CC2	1%[11.4 µM]	·	2%	-7%	·
COC(=O)c1ccc(NC(=O)c2ccc3c(c2)OCO3)cc1	-7%	>57	-6%	6%	>77
CC(=O)N(C[C@@H](C)C(=O)O)c1c(I)cc(I)c(N)c1I	5%[25.5 µM]	·	2%[25.6 µM]	1%[25.6 µM]	·
CN1CCN([C@@H]2Cc3ccccc3Sc3ccc(Cl)cc32)CC1	0%	·	?	?	·
O=C(NCc1ccccc1F)C1CCN(C(=O)NCc2ccccc2)CC1	1%	>57	-4%	0%	>77
O=C(NCC(=O)N(Cc1cccs1)C(C(=O)NC1CCCC1)c1ccco1)c1cccs1 (stereo not given)	0%	>57	?	?	>77
Clc1ccc(-n2ncc3c(NCc4cccs4)ncnc32)cc1	?	i	·	·	·
Cc1ccc(-c2nnc(SCC(=O)N3CC(C)CC(C)C3)o2)cc1C (stereo not given)	-17%	·	?	16µM*	·
COc1cc(/C=c2\sc3nc(-c4ccncc4)nn3c2=O)ccc1OC(C)=O	3.2µM*	·	4%	-1%	>77
NC1=NC2(CCN(Cc3ccccc3)CC2)n2c(nc3ccccc32)N1	-2%	6.9*	6%	4%	3.7*
N#Cc1nc(-c2ccc(OCc3ccc(Cl)cc3)cc2)oc1NCc1cccnc1	-2%	2.7*	1%	7%	>77
